Some test systems named below: NCI-H23 lung; NCI-H226 lung; NCI-H322M lung; HOP-62 NSCLC; NCI-H460 lung; NCI-H522 lung; A549/ATCC NSCLC; 786-0 renal; COLO 205 colon; DU-145 prostate.
Common to all, as to test: NCI-60 one-dose screen, 48 h (100 = growth as untreated, 0 = no growth, -100 = all killed)
Holding throughout (settings): 10 µM unless noted

The panel holds about 83,000 compounds, 20% with a hit somewhere; the sample as a whole holds those more often.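 Note: values are percent growth. 100 is the growth of untreated cells, values between 100 and 0 indicate rising inhibition; between -100 and 0 indicates cell death.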 A number with no mark means an inactive call. The source made the active and inactive calls. The calls were made as follows: active = growth percent below 10; inactive = the rest.

On to `COc1ccc(-c2noc(N)c2-c2cc(OC)c3c(c2)OCO3)cc1`, for which the growth is 28.1% with NCI-H23 lung; 86.3% in the experiment on NCI-H226 lung; 57.5% in the experiment on NCI-H322M lung; 34.6% in the experiment with HOP-62 NSCLC; 16% in the experiment with NCI-H460 lung; -23.4% (active) in the experiment with NCI-H522 lung. The growth was 29.2% in the experiment on A549/ATCC NSCLC, 59.7% in the experiment on 786-0 renal, 12.4% with COLO 205 colon and 28.7% with DU-145 prostate.

As to `O=C(Cn1ccnc1)NC(c1ccccc1)c1ccccc1`, the growth was 94.8% in the experiment on NCI-H23 lung; 100% with NCI-H226 lung; 98.7% in the experiment on NCI-H322M lung; 96% in the experiment on HOP-62 NSCLC; 103% with NCI-H460 lung; 93.2% in the experiment with NCI-H522 lung. For the same compound, the growth in the experiment with A549/ATCC NSCLC is 105%; in the experiment on 786-0 renal it was 103%; in the experiment with COLO 205 colon it was 109%; in the experiment on DU-145 prostate it was 112%.

Regarding `COc1cc(/C=C/C(=O)Nc2ccc3c(c2)/C(=C\c2cccn2C)C(=O)N3)cc(OC)c1OC`, the growth is 57% in the experiment with NCI-H23 lung; 67.3% in the experiment with NCI-H226 lung; 61.2% with NCI-H322M lung; 45.5% in the experiment on HOP-62 NSCLC; 55.4% in the experiment with NCI-H460 lung; 5.66% (active) in the experiment with NCI-H522 lung. Also, the growth in the experiment on A549/ATCC NSCLC is 37.5%; with 786-0 renal, 54.8%; in the experiment on COLO 205 colon it was 53.7%; in the experiment on DU-145 prostate, 63%.

Turning to `COc1ccc(-c2cc(Cc3cccs3)c(=O)n(Cn3ccc4ccccc43)n2)cc1`, the growth is 105% in the experiment on NCI-H23 lung; 104% with NCI-H226 lung; 110% in the experiment with NCI-H322M lung; 105% in the experiment with HOP-62 NSCLC; 115% in the experiment with NCI-H460 lung; 95.5% in the experiment with NCI-H522 lung. The growth in the experiment on A549/ATCC NSCLC is 104%; in the experiment with 786-0 renal it was 110%; with COLO 205 colon, 110%; with DU-145 prostate it was 110%.

For `O=C1NCC(Nc2ccc(Br)cc2Cl)C(=O)N1` (stereo not given), the growth in the experiment with NCI-H23 lung is 100%; with NCI-H226 lung, 109%; in the experiment with NCI-H322M lung it was 126%; in the experiment with HOP-62 NSCLC, 113%; with NCI-H460 lung, 112%; in the experiment on NCI-H522 lung, 93%. Also, the growth is 122% with A549/ATCC NSCLC, 103% in the experiment with 786-0 renal, 98% in the experiment with COLO 205 colon and 119% in the experiment on DU-145 prostate.

`Cc1scc2c1N(C(=O)CN1CCN(C)CC1)c1ccccc1NC2=O`: the growth was 93.9% in the experiment with NCI-H23 lung; 109% in the experiment on NCI-H226 lung; 105% in the experiment on NCI-H322M lung; 103% in the experiment with HOP-62 NSCLC; 124% with NCI-H460 lung; 104% in the experiment with NCI-H522 lung. For the same compound, the growth with A549/ATCC NSCLC was 104%; in the experiment on 786-0 renal it was 98.8%; with COLO 205 colon, 108%; in the experiment on DU-145 prostate it was 118%.

Consider `CCC(C)(C)C(=O)O[C@H]1C[C@@H](C)C=C2C=C[C@H](C)[C@H](CC[C@@H]3C[C@@H](O)CC(=O)O3)[C@H]21`, for which the growth in the experiment with NCI-H23 lung was 48.7%; in the experiment on NCI-H226 lung it was 64%; in the experiment with NCI-H322M lung it was 51%; in the experiment on HOP-62 NSCLC, 80.7%; with NCI-H460 lung it was 24.3%; with NCI-H522 lung it was 8.21% (active). In addition, the growth was 67.5% with A549/ATCC NSCLC, 51.5% with 786-0 renal, 68.3% in the experiment with COLO 205 colon and 95.3% in the experiment with DU-145 prostate.

Take `Cc1cc(C)n2nc(SCC(=O)Nc3sc4c(c3C(N)=O)CCC4)nc2n1`: the growth with NCI-H23 lung is 101%; in the experiment on NCI-H226 lung, 87.1%; in the experiment with NCI-H322M lung, 99.7%; in the experiment on HOP-62 NSCLC it was 93.7%; with NCI-H460 lung, 116%; with NCI-H522 lung, 94%. For the same compound, the growth in the experiment with A549/ATCC NSCLC is 146%; in the experiment with 786-0 renal, 96.4%; in the experiment with COLO 205 colon, 118%; in the experiment with DU-145 prostate it was 101%.

Source of the values: PubChem BioAssay (NCI).
